The full ranking holds about 33,000 sequences; the median of “E-score (-0.5 to 0.5)” is about -0.015, and the highest 2% start at about 0.3. What follows is part of a selection rich in the highest values, with near analogues and random picks from the rest.
Target: T1, Abf1 (UniProt P14164)
T1 sequence: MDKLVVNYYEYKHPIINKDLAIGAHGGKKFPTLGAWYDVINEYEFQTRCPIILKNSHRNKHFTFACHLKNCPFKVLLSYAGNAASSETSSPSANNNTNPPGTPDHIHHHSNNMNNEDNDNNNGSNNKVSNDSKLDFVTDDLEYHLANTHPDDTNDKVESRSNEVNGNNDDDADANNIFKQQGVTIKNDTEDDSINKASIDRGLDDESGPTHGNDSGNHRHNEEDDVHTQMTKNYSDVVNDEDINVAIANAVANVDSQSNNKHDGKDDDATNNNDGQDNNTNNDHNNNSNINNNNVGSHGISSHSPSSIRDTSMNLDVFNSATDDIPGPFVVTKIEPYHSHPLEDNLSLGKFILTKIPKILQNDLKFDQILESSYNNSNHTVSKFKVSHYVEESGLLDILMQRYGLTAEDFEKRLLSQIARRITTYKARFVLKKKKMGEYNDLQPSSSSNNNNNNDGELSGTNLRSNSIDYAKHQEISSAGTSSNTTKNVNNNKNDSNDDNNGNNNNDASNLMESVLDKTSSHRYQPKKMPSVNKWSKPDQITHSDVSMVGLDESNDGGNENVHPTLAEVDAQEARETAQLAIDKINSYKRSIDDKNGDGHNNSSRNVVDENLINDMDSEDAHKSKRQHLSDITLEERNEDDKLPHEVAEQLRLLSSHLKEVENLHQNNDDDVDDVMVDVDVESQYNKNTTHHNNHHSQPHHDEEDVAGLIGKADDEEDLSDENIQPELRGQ
Experiment: PBM E-score (8-mer binding enrichment) (E-score (-0.5 to 0.5)); higher = stronger / more preferred TF binding
Conditions: protein concentration: 200 nM; construct: GST-full length
Protocol: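 Universal 'all 10-mer' protein binding microarrays (Agilent AMADID 015681) probed with GST-tagged S. cerevisiae TFs (full-length or DBD) made by in vitro transcription/translation (PURExpress), about 100-200 nM. Bound TF was detected with fluorescent anti-GST. Each ungapped 8-mer (which stands for itself and its reverse complement) is scored by the PBM enrichment score (E-score), a modified Wilcoxon-Mann-Whitney statistic from -0.5 to +0.5, computed with the Universal PBM Analysis Suite. Scale: above 0.35 generally sequence-specific binding.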

Sequence | PBM E-score
ACCGGACG | -0.0917
ACTCTTAA | -0.0406
CACAAGAG | -0.0119
TCAGCAGA | -0.0392
CATGACAG | 0.0583
GACTGTGC | 0.0177
ATATCGCC | 0.269
ATGGCTAA | -0.0715
AATTCACT | -0.102
CCCCATGA | -0.167
ACATACTA | 0.109
ACTGCACG | -0.0217
AAGCGGGC | -0.381
AAAGGGTA | -0.0845
ATGTCATA | 0.176
CTCACCGC | 0.0255
CCCATTTC | -0.182
CCGTGCGC | 0.218
TATAAATA | 0.257
CGAATACG | 0.189
AATCGTCA | 0.334
GGGGCATA | -0.184
GATAGGTA | 0.0863
ATCACTAC | 0.375
GCATCCGA | -0.146

Sequence | PBM E-score
CTGGTAAA | -0.16
CATTATCG | 0.0198
TCACACAA | 0.0163
ATAATCAT | 0.326
AGGACAAA | 0.121
AGTTACGG | 0.0796
CGGCGTTC | -0.0709
ACTTCGTA | 0.297
ACTTCAAG | 0.0326
AATACGAA | 0.337
AGGGTGAA | -0.209
TACAGGCA | 0.119
GTGACACA | 0.343
ATCGTAAA | 0.234
GTGACCAC | 0.175
CGATGACG | 0.136
AGTGATAC | 0.385
CACGGTGA | 0.308
ATCACCGG | 0.101
ATGAACCC | -0.0465
CGTGCAAG | 0.169
CTAGCTGC | -0.114
AGCTTGAA | -0.106
ATATTAAA | 0.33
CCCTACCA | 0.0127

Sequence | PBM E-score
GTAAGAAA | 0.176
AAACTCTA | -0.144
AATCGTGG | 0.125
GCTTGCGA | 0.0664
ACAAAGTC | 0.0656
CTAGTGAA | -0.202
ACGTCACA | 0.0823
CCCGTACG | 0.348
ACCATAGA | -0.0622
GACATTTA | 0.0126
CGTTCGGC | 0.0205
GCCGACGA | 0.176
AATACGGT | 0.194
ATTACGTA | 0.372
AAAGGGAA | -0.0729
CGTGTAAC | 0.237
AAATACGA | 0.333
ACTGTATG | -0.184
ATTATCAC | 0.434
ATGATAAA | 0.406
GCAGGGAC | -0.131
TCAGTAGA | -0.0357
CTGCCATA | -0.0819
ATCGCATC | 0.0782
ATAAATTA | 0.362

Sequence | PBM E-score
GCGTGACC | 0.108
AGATTTAG | 0.0517
AGATGATG | 0.216
TGTATCAA | -0.0209
ATGATGCC | 0.0807
CAACGACA | 0.208
GGATGAGA | -0.0398
CGCCGTAG | 0.209
ACGCACGC | -0.0387
AGTGATGG | 0.056
AATCATCA | 0.317
GAACGAGA | 0.0551
GACACTTA | -0.0374
CGTACTCA | 0.304
AAGATCGT | 0.332
ATTTATCA | 0.314
ACGACAAG | 0.215
CGCAGATA | 0.0501
GAAGCTGA | -0.0959
CTTCGTAA | 0.161
GCATATCC | 0.179
CTGTACGA | 0.383
CCGTTTAA | 0.266
ACACGGCA | 0.294
AAAATCAA | 0.0207

Sequence | PBM E-score
CAAGTTGA | -0.187
CCGAACGA | 0.251
ACGGGTGA | 0.32
CATTCGTA | 0.308
GCGGCGAA | -0.106
GGCGACAA | 0.0843
GGACCGCA | -0.155
TACTAATA | 0.0826
ACCCTTCA | -0.0788
ACGCACGT | 0.105
AGTGATCC | 0.189
CGTGGTTC | 0.0193
GATCGCTA | 0.157
GCCGTATA | 0.379
AGAATCCG | -0.0715
ATACCCCA | 0.0583
CCGCACGC | -0.186
ATCGTAAG | 0.108
GACGGCAA | 0.246
CCCAGAAC | -0.144
ACTCCCAT | -0.029
GCGACAGA | -0.0736
GTCACTTA | 0.355
AAACCTGC | -0.168
AACAGCTG | -0.0093

Sequence | PBM E-score
CACGTCAG | 0.0977
ATGACCTA | 0.235
AGACGGCG | 0.306
AGCGTGAC | 0.186
GATATATA | 0.289
GTAAGCAA | 0.0905
CCACGAAA | 0.216
CGACGTCA | 0.123
AGTGTTTG | -0.0678
ATAACCCA | -0.0314
GTATATGA | 0.12
CACCGTAG | 0.0588
GAATATCA | 0.334
CTATCACC | 0.226
AAATCACC | 0.336
CTCGTACC | 0.184
ATGGCGAG | 0.0386
CAGCGATA | 0.16
AGGTCCAC | -0.0594
AGGTTACT | 0.024
ATAAGGCA | 0.14
ATCACGAC | 0.363
ACTCTATA | 0.145
AATAGTGG | 0.0153
ATAGTGAA | 0.0719

Sequence | PBM E-score
ATATCGTC | 0.336
ACAGATTG | -0.0933
GAAACCAC | -0.124
AGCGCCAG | -0.0266
CCCCGGAC | -0.105
ACCTGCAT | 0.013
ATATCGCG | 0.382
AATTTCAT | 0.134
GGGGATCA | -0.0388
ATAAGTGC | 0.0214
CGTGAGTC | 0.0135
CGGAGTCA | -0.111
TATTTCGA | 0.272
AAATGAAA | 0.214
CTGTTTGC | 0.0145
CGAATGAA | -0.164
AATGACGC | 0.106
CATACGCC | -0.00293
CCGTACGC | 0.241
CGTAGGAG | 0.134
GGAGGAAA | -0.252
CCCACGAA | 0.316
GCACGACC | 0.0772
CATGATCC | 0.00859
GACCGTGC | 0.108

Sequence | PBM E-score
ACGACGAT | 0.315
GATCGCGC | 0.121
ATATCACA | 0.282
TCGTTCAA | 0.357
TACACGAA | 0.337
AAGTACGA | 0.151
CGTATGAG | 0.189
ACTGATAA | 0.126
GTGAGGTA | -0.0243
AAGACAAA | 0.127
TCGTACCA | 0.322
TGTGATAA | 0.297
ATGATCAT | 0.387
GAAAACTA | -0.0964
CGAGGATA | 0.0582
CAACGATC | 0.103
CGTTTATA | 0.196
AATGACGT | 0.125
GGCCGGCA | -0.157
CTCAGCCA | -0.0785
AACGTGCA | 0.0844
TCTTATCA | 0.316
TGATAACA | 0.341
TAATGAGA | 0.0631
AACAGCCC | -0.373

Sequence | PBM E-score
TATCATCA | 0.385
AACGATAT | 0.385
CGTGACAG | 0.319
AAGGGATA | 0.0355
CGTGCACG | 0.419
GAGGGGGC | -0.346
CGTGACCA | 0.0961
GCGTGCAA | 0.0992
AGAGGGTC | -0.274
ATATAAAC | 0.0743
TCCACGAA | 0.352
GGTTCGTA | 0.14
ACGAATGC | 0.185
AGGCGGAT | -0.0114
CGTATAAC | 0.366
ACAGTGAT | 0.294
AATATCGA | 0.0788
TCAAACAA | -0.127
GATATCAA | 0.207
